Calls of active or inactive are those of the source. The calls were made as follows: active = hit-call score of the fitted dose curve at least 0.9, where 1 is the maximum; inactive = score below 0.9.
Tests used:
Conditions in all cases: mRNA level, 48 h; actives raise or lower the signal
[1] = read-out: ABC Transporter (ABCB11), ABCB11 (gene 8647); experiment: LTEA_HepaRG_ABCB11: Life Technologies and Expression Analysis (LTEA) Assay for ABC Transporter (ABCB11) using HepaRG (AID 2283463)
Procedure, shortened: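 Using HepaRG cultures held in 0.5% DMSO, chemicals were tested at half-log dilutions from 100 uM for 48 h. Induction or suppression of ABCB11 mRNA, normalized to ACTB, GAPDH and POLR2A, was fitted bidirectionally against vehicle.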

[2] = read-out: ABC Transporter (ABCC2), ABCC2 (gene 1244); experiment: LTEA_HepaRG_ABCC2: Life Technologies and Expression Analysis (LTEA) Assay for ABC Transporter (ABCC2) using HepaRG (AID 2283464)
Procedure, shortened: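 HepaRG cells were plated 48 h, switched to serum-free induction medium, then exposed in duplicate for 48 h to 8 concentrations (top 100 uM, half-log steps, 0.5% DMSO). ABCC2 mRNA was measured by qRT-PCR normalized to ACTB/GAPDH/POLR2A; bidirectional fitting versus DMSO.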

[3] = read-out: Broad substrate specificity ATP-binding cassette transporter ABCG2 (Homo sapiens) (UniProt Q9UNQ0); experiment: LTEA_HepaRG_ABCG2: Life Technologies and Expression Analysis (LTEA) Assay for ABC Transporter (ABCG2) using HepaRG (AID 2283465)
Procedure, shortened: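 Gene expression of ABCG2 in HepaRG liver cells is quantified by qRT-PCR following 48 h exposure across an eight-point series topping at 100 uM. Values come from bidirectional fitting relative to DMSO vehicle.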

[4] = read-out: ATP-citrate lyase (ACLY), ACLY (gene 47); experiment: LTEA_HepaRG_ACLY: Life Technologies and Expression Analysis (LTEA) Assay for ATP-citrate lyase (ACLY) using HepaRG (AID 2283466)
Procedure, shortened: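 ACLY expression changes in human HepaRG liver cells are quantified by qRT-PCR after 48 h exposure to test chemicals (maximum 100 uM, half-log steps). Values are fitted in both directions relative to 0.5% DMSO vehicle.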

[5] = read-out: Peroxisomal acyl-coenzyme A oxidase 1 (ACOX1) gene, ACOX1 (gene 51); experiment: LTEA_HepaRG_ACOX1: Life Technologies and Expression Analysis (LTEA) Assay for Peroxisomal acyl-coenzyme A oxidase 1 (ACOX1) gene using HepaRG (AID 2283467)
Procedure, shortened: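 Human HepaRG hepatic cultures, 48 h treatment with test chemicals up to 100 uM. ACOX1 expression read by qRT-PCR relative to 0.5% DMSO vehicle.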

[6] = read-out: Alkaline Phosphatase, Placental (ALPP) gene, ALPP (gene 250); experiment: LTEA_HepaRG_ALPP: Life Technologies and Expression Analysis (LTEA) Assay for Alkaline Phosphatase, Placental (ALPP) gene using HepaRG (AID 2283468)
Procedure, shortened: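 Differentiated human HepaRG cells were plated and cultured 48 h, then exposed in duplicate for 48 h in serum-free induction medium to eight half-log concentrations from 100 uM in 0.5% DMSO. ALPP mRNA was measured by TaqMan qRT-PCR, normalized to ACTB, GAPDH, POLR2A.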

[7] = read-out: Bcl-2 (BAD) gene, BAD (gene 572); experiment: LTEA_HepaRG_BAD: Life Technologies and Expression Analysis (LTEA) Assay for Bcl-2 (BAD) gene using HepaRG (AID 2283469)
Procedure, shortened: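 Activity values reflect up- or down-regulation of BAD mRNA in human HepaRG hepatic cells treated 48 h in serum-free medium, with eight-point half-log dosing capped at 100 uM and 0.5% DMSO vehicle.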

[8] = read-out: Bcl-2 (BAX) gene, BAX (gene 581); experiment: LTEA_HepaRG_BAX: Life Technologies and Expression Analysis (LTEA) Assay for Bcl-2 (BAX) gene using HepaRG (AID 2283470)
Procedure, shortened: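 qRT-PCR read-out of BAX mRNA, normalized to three housekeeping genes, after 48 h chemical exposure of human HepaRG cells in serum-free induction medium; eight-point half-log series, top 100 uM, 0.5% DMSO vehicle; bidirectional fit versus DMSO.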

[9] = read-out: adenosine kinase (ADK) gene, ADK (gene 132); experiment: LTEA_HepaRG_ADK: Life Technologies and Expression Analysis (LTEA) Assay for adenosine kinase (ADK) gene using HepaRG (AID 2283471)
Procedure, shortened: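 Differentiated HepaRG cells dosed 48 h in serum-free induction medium, 0.5% DMSO vehicle, eight half-log concentrations from 100 uM, in duplicate. ADK mRNA by TaqMan qRT-PCR normalised to ACTB, GAPDH, POLR2A; bidirectional fit versus DMSO.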

[10] = read-out: Alpha-fetoprotein (AFP) gene, AFP (gene 174); experiment: LTEA_HepaRG_AFP: Life Technologies and Expression Analysis (LTEA) Assay for Alpha-fetoprotein (AFP) gene using HepaRG (AID 2283472)
Procedure, shortened: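 qRT-PCR (Fluidigm TaqMan) readout of AFP transcript, normalized to three housekeeping genes, fitted bidirectionally against 0.5% DMSO baseline. HepaRG cells received chemicals for 48 h in serum-free induction medium, top concentration 100 uM, half-log steps.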

BCL2L11 (gene 10018) = experiment: LTEA_HepaRG_BCL2L11: Life Technologies and Expression Analysis (LTEA) Assay for Bcl-2 (BCL2L11) gene using HepaRG (AID 2283473)
Procedure, shortened: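 Differentiated human HepaRG cells in serum-free induction medium were exposed in duplicate for 48 h to eight concentrations (top 100 uM, half-log steps, 0.5% DMSO). BCL2L11 mRNA was quantified by TaqMan qRT-PCR, normalized to ACTB/GAPDH/POLR2A, bidirectional fit versus DMSO.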

[11] = read-out: Apolipoprotein A-V (APOA5) gene, APOA5 (gene 116519); experiment: LTEA_HepaRG_APOA5: Life Technologies and Expression Analysis (LTEA) Assay for Apolipoprotein A-V (APOA5) gene using HepaRG (AID 2283474)
Procedure, shortened: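 Differentiated human HepaRG cells were exposed in duplicate for 48 h to eight half-log concentrations from 100 uM in 0.5% DMSO. APOA5 mRNA was quantified by TaqMan qRT-PCR, normalized to ACTB, GAPDH and POLR2A, and fitted bidirectionally against DMSO.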

[12] = read-out: Bcl-2 (BID) gene, BID (gene 637); experiment: LTEA_HepaRG_BID: Life Technologies and Expression Analysis (LTEA) Assay for Bcl-2 (BID) gene using HepaRG (AID 2283476)
Procedure, shortened: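 HepaRG, 48 h exposure, 8-pt half-log series, top 100 uM, 0.5% DMSO vehicle, duplicates. Readout: BID mRNA by TaqMan qRT-PCR; housekeeping-normalized; bidirectional curve fit vs DMSO baseline.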

Caspase-3 (Homo sapiens) = Caspase-3 (Homo sapiens) (UniProt P42574); experiment: LTEA_HepaRG_CASP3: Life Technologies and Expression Analysis (LTEA) Assay for cysteine-aspartic acid protease (CASP3) using HepaRG (AID 2283477)
Procedure, shortened: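 Differentiated human HepaRG cells in serum-free induction medium were exposed 48 h to 8-point half-log concentrations from 100 uM (0.5% DMSO vehicle). CASP3 mRNA was measured by qRT-PCR, normalised to ACTB, GAPDH and POLR2A, with bidirectional fitting against DMSO.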

[13] = read-out: Cytochrome P450 (CYP24A1), CYP24A1 (gene 1591); experiment: LTEA_HepaRG_CYP24A1: Life Technologies and Expression Analysis (LTEA) Assay for Cytochrome P450 (CYP24A1) using HepaRG (AID 2283478)
Procedure, shortened: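 Differentiated HepaRG cells, pre-cultured 48 h, were exposed in duplicate for 48 h in serum-free induction medium to 8 half-log concentrations (top 100 uM, 0.5% DMSO). CYP24A1 mRNA was quantified by TaqMan qRT-PCR, normalized to ACTB/GAPDH/POLR2A, fitted bidirectionally versus DMSO.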

[14] = read-out: Cytochrome P450 (CYP1A2), CYP1A2 (gene 1544); experiment: LTEA_HepaRG_CYP1A2: Life Technologies and Expression Analysis (LTEA) Assay for Cytochrome P450 (CYP1A2) using HepaRG (AID 2283479)
Procedure, shortened: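 Differentiated human HepaRG cells in serum-free induction medium were exposed in duplicate for 48 h to 8-point half-log concentrations up to 100 uM in 0.5% DMSO. CYP1A2 mRNA measured by qRT-PCR, normalized to ACTB, GAPDH, POLR2A; bidirectional fit vs DMSO.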

[15] = read-out: cysteine-aspartic acid protease (CASP8), CASP8 (gene 841); experiment: LTEA_HepaRG_CASP8: Life Technologies and Expression Analysis (LTEA) Assay for cysteine-aspartic acid protease (CASP8) using HepaRG (AID 2283480)
Procedure, shortened: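 Concentration-response in duplicate up to 100 uM (half-log steps, 0.5% DMSO) on differentiated HepaRG cultures for 48 h. Expression change of CASP8 mRNA is determined by TaqMan qRT-PCR with housekeeping-gene normalization.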

[16] = read-out: Cytochrome P450 (CYP2B6), CYP2B6 (gene 1555); experiment: LTEA_HepaRG_CYP2B6: Life Technologies and Expression Analysis (LTEA) Assay for Cytochrome P450 (CYP2B6) using HepaRG (AID 2283481)
Procedure, shortened: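 Differentiated HepaRG cells, serum-free induction medium, exposed 48 h in duplicate to 8-point half-log concentrations from 100 uM in 0.5% DMSO. CYP2B6 mRNA by qRT-PCR, normalized to ACTB, GAPDH, POLR2A; bidirectional fit versus DMSO.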

[17] = read-out: Cytochrome P450 2C19 (Homo sapiens) (UniProt P33261); experiment: LTEA_HepaRG_CYP2C19: Life Technologies and Expression Analysis (LTEA) Assay for CYP2C19 using HepaRG (AID 2283482)
Procedure, shortened: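 Differentiated human HepaRG cells were exposed for 48 h in serum-free induction medium to 8 concentrations (top 100 uM, half-log steps, 0.5% DMSO). CYP2C19 mRNA was measured by qRT-PCR, normalized to ACTB/GAPDH/POLR2A, and fitted bidirectionally against DMSO.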

[18] = read-out: Apoptosis regulator Bcl-2 (Homo sapiens) (UniProt P10415); experiment: LTEA_HepaRG_BCL2: Life Technologies and Expression Analysis (LTEA) Assay for Bcl-2 gene using HepaRG (AID 2283475)
Procedure, shortened: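 qRT-PCR read-out (Fluidigm TaqMan) of BCL2 transcript, normalised to three housekeeping genes, after 48 h chemical exposure of HepaRG cells; 8-point half-log series, top 100 uM, 0.5% DMSO vehicle. Gain or loss of signal fitted relative to DMSO baseline.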

Measured: AC50

Chain of Caspase-3 (Homo sapiens) (P42574 whole entry, looked up): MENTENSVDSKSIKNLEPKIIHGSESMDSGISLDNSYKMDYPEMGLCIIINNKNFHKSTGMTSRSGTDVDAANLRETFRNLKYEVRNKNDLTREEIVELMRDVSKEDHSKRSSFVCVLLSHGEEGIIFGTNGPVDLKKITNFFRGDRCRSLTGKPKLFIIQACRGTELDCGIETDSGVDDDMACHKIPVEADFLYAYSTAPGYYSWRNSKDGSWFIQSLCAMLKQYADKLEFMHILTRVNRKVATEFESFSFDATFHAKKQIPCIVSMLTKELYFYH
Chain of Cytochrome P450 2C19 (Homo sapiens) (P33261 whole entry, looked up): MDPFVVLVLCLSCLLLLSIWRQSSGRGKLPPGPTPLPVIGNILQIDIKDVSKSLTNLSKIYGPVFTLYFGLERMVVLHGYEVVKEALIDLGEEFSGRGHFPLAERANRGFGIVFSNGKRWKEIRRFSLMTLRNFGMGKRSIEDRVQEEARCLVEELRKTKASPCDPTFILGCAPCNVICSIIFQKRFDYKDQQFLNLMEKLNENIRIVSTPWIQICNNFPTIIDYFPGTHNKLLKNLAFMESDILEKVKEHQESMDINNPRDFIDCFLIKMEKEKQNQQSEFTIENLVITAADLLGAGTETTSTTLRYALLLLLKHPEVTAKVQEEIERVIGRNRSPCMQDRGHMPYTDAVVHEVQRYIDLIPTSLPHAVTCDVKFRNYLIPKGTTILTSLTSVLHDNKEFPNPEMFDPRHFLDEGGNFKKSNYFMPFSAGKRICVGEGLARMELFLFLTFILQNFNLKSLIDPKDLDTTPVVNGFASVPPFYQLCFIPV
Chain of Broad substrate specificity ATP-binding cassette transporter ABCG2 (Homo sapiens) (Q9UNQ0 whole entry, looked up): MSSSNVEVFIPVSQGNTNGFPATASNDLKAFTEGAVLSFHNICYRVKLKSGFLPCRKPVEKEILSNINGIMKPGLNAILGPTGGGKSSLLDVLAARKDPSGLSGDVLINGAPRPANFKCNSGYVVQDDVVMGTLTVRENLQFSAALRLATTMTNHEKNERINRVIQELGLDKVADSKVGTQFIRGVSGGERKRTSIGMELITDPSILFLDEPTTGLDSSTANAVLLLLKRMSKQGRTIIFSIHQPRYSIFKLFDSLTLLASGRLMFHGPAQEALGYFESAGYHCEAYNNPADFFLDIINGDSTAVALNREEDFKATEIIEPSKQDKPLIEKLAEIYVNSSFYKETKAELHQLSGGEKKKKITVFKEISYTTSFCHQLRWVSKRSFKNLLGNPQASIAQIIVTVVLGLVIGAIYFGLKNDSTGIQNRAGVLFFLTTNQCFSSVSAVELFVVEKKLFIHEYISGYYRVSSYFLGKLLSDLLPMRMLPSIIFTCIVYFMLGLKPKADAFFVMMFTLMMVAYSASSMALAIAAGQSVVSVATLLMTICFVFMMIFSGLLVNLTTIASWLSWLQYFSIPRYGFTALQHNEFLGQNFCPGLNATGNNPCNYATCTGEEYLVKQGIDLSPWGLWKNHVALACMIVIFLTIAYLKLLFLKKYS
Chain of Apoptosis regulator Bcl-2 (Homo sapiens) (P10415 whole entry, looked up): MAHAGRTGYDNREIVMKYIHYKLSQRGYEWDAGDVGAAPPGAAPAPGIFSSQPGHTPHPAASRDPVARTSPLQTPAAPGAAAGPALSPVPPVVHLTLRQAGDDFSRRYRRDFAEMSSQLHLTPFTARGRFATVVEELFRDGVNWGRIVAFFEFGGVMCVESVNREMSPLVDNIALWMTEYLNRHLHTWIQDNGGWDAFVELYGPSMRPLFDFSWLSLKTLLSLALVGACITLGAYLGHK

CCNc1nc(Cl)nc(NC(C)(C)C#N)n1
active: [2] 5.92 µM | [16] 1.68 µM | [17] 12.4 µM
not listed: [18]
inactive: all other assays above

CC[C@H](C)[C@H]1O[C@]2(C=C[C@@H]1C)C[C@@H]1C[C@@H](C/C=C(\C)[C@@H](O[C@H]3C[C@H](OC)[C@@H](O[C@H]4C[C@H](OC)[C@@H](NC)[C@H](C)O4)[C@H](C)O3)[C@@H](C)/C=C/C=C3\CO[C@@H]4[C@H](O)C(C)=C[C@@H](C(=O)O1)[C@]34O)O2
inactive: [4] | [7] | [11] | Caspase-3 (Homo sapiens) | [13] | [14] | [15]
active: [1] 39.6 µM | [2] 13.3 µM | [3] 14.4 µM | [5] 13 µM | [6] 11.9 µM | [8] 50 µM | [9] 50 µM | [10] 87.7 µM | BCL2L11 (gene 10018) 12.5 µM | [12] 25 µM | [16] 11.6 µM | [17] 12.6 µM

COP(=O)(OC)SCn1c(=O)oc2cc(Cl)cnc21
active: [1] 39.3 µM | BCL2L11 (gene 10018) 50 µM | [11] 0.282 µM | [12] 0.00316 µM | [16] 50 µM | [17] 50 µM
not listed: [18]
inactive: all other assays above

C[N+]1(C)CCCCC1
not listed: [17] | [18]
inactive: all other assays above

CC1=NNC(=O)N(/N=C/c2cccnc2)C1
active: [14] 6.84 µM
not listed: [8] | [17] | [18]
inactive: all other assays above

COP(=O)(NC(C)=O)SC (stereo not drawn)
not listed: [14] | [17] | [18]
inactive: all other assays above

COc1cccc(C(=O)NN(C(=O)c2cc(C)cc(C)c2)C(C)(C)C)c1C
active: [1] 19.5 µM | [2] 8.52 µM | [3] 16.7 µM | [10] 7.69 µM | [14] 18.7 µM | [16] 1.16 µM | [17] 1.49 µM
not listed: [18]
inactive: all other assays above

Cc1cc(C2CC2)nc(Nc2ccccc2)n1
active: [1] 74.6 µM | [14] 91.5 µM | [16] 18 µM
not listed: [18]
inactive: all other assays above

COP(=O)(OC)OC(Br)C(Cl)(Cl)Br (stereo not drawn)
active: [14] 26.3 µM | [16] 2.45 µM
not listed: [8] | BCL2L11 (gene 10018)
inactive: all other assays above

CCCOc1nn(C(=O)NS(=O)(=O)c2ccccc2C(=O)OC)c(=O)n1C
not listed: [18]
inactive: all other assays above

CSc1nnc(C(C)(C)C)c(=O)n1N
active: [16] 14.6 µM | [17] 9.92 µM
not listed: [18]
inactive: all other assays above

CCCSP(=O)(OCC)Oc1ccc(Br)cc1Cl (stereo not drawn)
active: [16] 13.4 µM
not listed: [17] | [18]
inactive: all other assays above

CN1COCN(Cc2cnc(Cl)s2)C1=N[N+](=O)[O-]
active: [16] 50 µM
not listed: [18]
inactive: all other assays above

CSc1nc(NC(C)C)nc(NC(C)C)n1
active: [1] 56.7 µM | [10] 50 µM | [11] 50 µM | [16] 1.31 µM
not listed: [6] | [17]
inactive: all other assays above

Source: PubChem BioAssay (EPA / NIEHS)
